Results: PubChem BioAssay (EPA / NIEHS)
Several values for one entry are separate records, joined by “and”; a condition that tells them apart may be missing. Equal entries are not always repeated. Records with an inconclusive call do not appear. More than one record can exist for a structure, and the calls need not agree. Activity calls are given as the source filed them. How the source made its calls, unless noted: active means hit-call score of the fitted dose curve at least 0.9, where 1 is the maximum; inactive means score below 0.9.

Experiments:
[1] = CCTE_Mundy_HCI_hNP1_Casp3_7: CCTE's Caspase-Glo 3/7 Assay in human neuroprogenitor cells for Apoptosis, Mundy Lab (AID 2284240)
In short: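 Apoptosis is scored by activated caspase-3/7 luminescence in WA09-derived neural progenitor cells, measured 26.5 h after chemical dosing. Values represent gain of signal relative to DMSO vehicle.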

[2] = read-out: Interleukin 17F (IL17F), IL17F (gene 112744); test: BSK_BT_xIL17F: BioMAP Diversity Plus: BT Assay for Interleukin 17F (IL17F) Biomarker Activity (AID 2284243); settings: primary human B cells with PBMC
In short: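 Compound was added to co-cultures of human B cells and PBMC. After 24 hours, IL-17F released into the medium was measured with LumineX xMAP technology. Responses were then fitted upward relative to DMSO.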

[3] = read-out: Actin alpha 1 (ACTA1), ACTA1 (gene 58); test: BSK_MyoF_ACTA1: BioMAP Diversity Plus: MyoF Assay for Actin alpha 1 (ACTA1) Biomarker Activity (AID 2284244); settings: primary human lung fibroblasts
In short: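 MyoF fibroblast system (human lung); a-SMA quantified via ELISA at 24 h; DMSO-normalised, gain-of-signal endpoint.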

[4] = read-out: Interleukin 2 (IL2), IL2 (gene 3558); test: BSK_BT_xIL2: BioMAP Diversity Plus: BT Assay for Interleukin 2 (IL2) Biomarker Activity (AID 2284245); settings: primary human B cells with PBMC
In short: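 Co-cultures of primary human B cells and PBMC are treated with chemical and sampled at 24 h. IL-2 secretion is quantified by Luminex xMAP, with DMSO-treated wells as baseline.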

[5] = read-out: Basic fibroblast growth factor (bFGF), FGF2 (gene 2247); test: BSK_MyoF_bFGF: BioMAP Diversity Plus: MyoF Assay for Basic fibroblast growth factor (bFGF) Biomarker Activity (AID 2284246); settings: primary human lung fibroblasts
In short: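 Fibroblasts from human lung, 24 h dosing. bFGF by ELISA; gain of signal over DMSO.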

[6] = read-out: Collagen IV, COL4A1 (gene 1282); test: BSK_MyoF_CollagenIV: BioMAP Diversity Plus: MyoF Assay for Collagen IV Biomarker Activity (AID 2284247); settings: primary human lung fibroblasts
In short: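 Lung fibroblasts (human primary) treated with chemicals were assayed after 24 h for Collagen IV using an ELISA, with DMSO serving as negative control and baseline for a positive-direction fit.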

[7] = read-out: Monokine induced gamma interferon (MIG), CXCL9 (gene 4283); test: BSK_KF3CT_MIG: BioMAP Diversity Plus: KF3CT Assay for Monokine induced gamma interferon (MIG) Biomarker Activity (AID 2284248); settings: primary human keratinocytes with fibroblasts
In short: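 KF3CT system: keratinocyte/fibroblast co-culture, 24 h post-dose, MIG by ELISA; activity vs DMSO, positive fitting direction.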

[8] = read-out: Vascular cell adhesion molecule 1 (VCAM1), VCAM1 (gene 7412); test: BSK_BF4T_VCAM1: BioMAP Diversity Plus: BF4T Assay for Vascular cell adhesion molecule 1 (VCAM1) Biomarker Activity (AID 2284249); settings: primary human bronchial epithelial cells with fibroblasts
In short: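 Cell-surface VCAM-1 quantified by ELISA after 24 h chemical exposure of human bronchial epithelial/dermal fibroblast co-cultures, with SRB staining in parallel wells for cytotoxicity; DMSO baseline, positive-direction fitting.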

[9] = CCTE_Mundy_HCI_hNP1_CellTiter: CCTE's Cell Titer-Glo 2 Assay in human neuroprogenitor cells for Viability, Mundy Lab (AID 2284241; active means hit-call score of the fitted dose curve at least 0.9, where 1 is the maximum;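 on AC50: a hit is a drop in ATP luminescence versus DMSO meaning reduced viability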)
In short: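 Human neural progenitor cells (hNP1, WA09-derived) were plated on poly-L-ornithine/laminin and grown 40 to 44 hours at 37 °C, 5% CO2 before chemical addition. Twenty-four hours later, ATP was measured by CellTiter-Glo luminescence; loss of signal versus DMSO indicates reduced viability.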

[10] = CCTE_Mundy_HCI_Cortical_Synap_Neur_Matur_NeuronCount: CCTE's Synaptogenesis and Neurite Maturation Assay in rat cortical cells for Neuron Count, Mundy Lab (AID 2284242; active means hit-call score of the fitted dose curve at least 0.9, where 1 is the maximum;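 on AC50: hits reduce neuron count versus DMSO baseline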)
In short: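 Measured at DIV 12: fluorescently labelled neurons (Hoechst nuclei, MAP2) in rat primary cortical cultures, counted by high-content imaging. AraC suppressed glia from DIV 5; DMSO served as negative control.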

Measured: AC50

OCCC(F)(F)C(F)(F)C(F)(F)C(F)(F)C(F)(F)C(F)(F)F
inactive: [1] | [2] | [3] | [4] | [5] | [6] | [7] | [8]
active: [2] 5.95 µM

C[C@@H]1C[C@H]2[C@@H]3CCC4=CC(=O)C=C[C@]4(C)[C@@]3(F)[C@@H](O)C[C@]2(C)[C@@]1(O)C(=O)COP(=O)(O)O
inactive: [2] | [3] | [5] | [6] | [7] | [8]
active: [2] 0.277 µM | [3] 267 nM | [4] 807 nM and 148 nM

NCC(F)(F)C(F)(F)C(F)(F)C(F)(F)C(F)(F)C(F)(F)C(F)(F)F
not listed: [1] | [9] | [10]
inactive: all other assays above

CCCCCCCCCCCCCC[N+](C)(C)C
active: [2] 2.26 µM | [3] 2310 nM | [4] 1.67 µM | [5] 4.65 µM | [6] 5.43 µM

C=C(C)C(=O)OCCC(F)(F)C(F)(F)C(F)(F)C(F)(F)C(F)(F)C(F)(F)F
not listed: [10]
inactive: all other assays above

CN1CCC[C@H]1c1cccnc1
inactive: [1]

CC1=C(/C=C/C(C)=C/C=C/C(C)=C/C(=O)O)C(C)(C)CCC1
inactive: [1] | [10]

OCCC(F)(F)C(F)(F)C(F)(F)C(F)(F)C(F)(F)C(F)(F)C(F)(F)C(F)(F)F
active: [2] 22.9 µM and 36.3 µM | [3] 14.6 µM and 15.1 µM | [4] 23.6 µM and 28.4 µM | [5] 17.4 µM and 10.7 µM | [7] 21.4 µM and 23.7 µM | [8] 8.57 µM and 8 µM
inactive: [1] | [9] | [6]

CC#C[C@]1(O)CC[C@H]2[C@@H]3CCC4=CC(=O)CCC4=C3[C@@H](c3ccc(N(C)C)cc3)C[C@@]21C
active: [1] 13.5 µM and 18.4 µM | [9] 27.4 µM and 21.6 µM | [10] 22.9 µM and 25.2 µM

FC(F)(I)C(F)(F)C(F)(F)C(F)(F)C(F)(F)C(F)(F)I
inactive: [6]
active: [5] 8.27 µM [middle of 5 runs] | [7] 9.38 µM [middle of 5 runs] | [8] 6.79 µM [middle of 5 runs]
